MBNL1-CUG inh: qHTS Assay for Inhibitors of MBNL1-poly(CUG) RNA binding | TR-FRET MBNL1-His/biotin-(CUG)12 binding, 665/545 ratio | AID 2675, 2010 | actives 0.036% (n = 280,000) | Muscleblind-like protein 1 (Homo sapiens), Q9NR56 | Potency, µM (doses to about 57.5 µM), without a hit: top-dose activity change, negative = inhibition, hits mostly inhibitors; active = well fitted inhibition curve with a large enough effect in the signal ratio, with a control signal flat, not every such curve was filed as active; inconclusive = small, poorly fitted or top-dose-only effect, or effect the other way, or a change in a side signal; inactive = no such curve, though single readings can be large or run the other way; the % refers to the signal ratio; note: % is set by controls: 0 for no effect and ±100 for the full control effect
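Inhibition of protein-RNA binding appears as loss of TR-FRET between terbium anti-His antibody on MBNL1-His and streptavidin-XL665 on biotin-(CUG)12. Activity is normalized to buffer-only and uninhibited-complex controls.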
BCR signal inh: qHTS Assay to Find Inhibitors of Chronic Active B-Cell Receptor Signaling | Potency, µM (top dose mostly 46.1 µM), without a hit: top-dose activity change, negative = inhibition, most hits filed as inhibitors | ABC-DLBCL IkBa-CBG/CBR reporter, luminescence ratio, 4 h | actives 0.05% (n = 340,000); active = well fitted inhibition curve with a large enough effect in the signal ratio, with a control signal flat, not every such curve was filed as active; inconclusive = small, poorly fitted or top-dose-only effect, or effect the other way, or a change in a side signal; the % refers to the signal ratio;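 note: plate controls were basal doxycycline-induced cells for no effect and cells given 10 µM MG132 for full effect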
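Doxycycline induced both beetle luciferases in TMD8 lymphoma cells; IKK-driven degradation limits the IkappaBalpha-fused green signal, while red luminescence normalises for cell number and nonspecific effects. Compounds tested up to 46 uM, 4 hrs.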
B2AR arrestin: qHTS assay of beta-arrestin-biased ligands of beta2-adrenergic receptor. actives 0.02% (n = 330,000). Beta-2 adrenergic receptor (Homo sapiens), P07550. beta-arrestin recruitment to beta2AR, cell-based reporter. Potency, µM (top dose mostly 46.1 µM), for the others: top-dose activation, usual class: activators;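 note: 0% = DMSO controls and full agonism = EC100 isoproterenol or metaproterenol; nearly all actives have a fitted effect of over 65% in size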
Tb PFK inh-1: qHTS Assay to Find Inhibitors of T. brucei phosphofructokinase; Potency, µM (titrated, usually from 57.5 µM), for inactives: top-dose activity, negative = inhibition, most hits filed as inhibitors; actives 0.17% (n = 330,000); T. brucei PFK, ADP-Glo luminescence;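 note: 0% = uninhibited 1x PFK enzyme wells and -100% = no-enzyme wells; nearly all actives have a fitted effect of over 60% in size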
Target sequence (O15648 whole entry, looked up): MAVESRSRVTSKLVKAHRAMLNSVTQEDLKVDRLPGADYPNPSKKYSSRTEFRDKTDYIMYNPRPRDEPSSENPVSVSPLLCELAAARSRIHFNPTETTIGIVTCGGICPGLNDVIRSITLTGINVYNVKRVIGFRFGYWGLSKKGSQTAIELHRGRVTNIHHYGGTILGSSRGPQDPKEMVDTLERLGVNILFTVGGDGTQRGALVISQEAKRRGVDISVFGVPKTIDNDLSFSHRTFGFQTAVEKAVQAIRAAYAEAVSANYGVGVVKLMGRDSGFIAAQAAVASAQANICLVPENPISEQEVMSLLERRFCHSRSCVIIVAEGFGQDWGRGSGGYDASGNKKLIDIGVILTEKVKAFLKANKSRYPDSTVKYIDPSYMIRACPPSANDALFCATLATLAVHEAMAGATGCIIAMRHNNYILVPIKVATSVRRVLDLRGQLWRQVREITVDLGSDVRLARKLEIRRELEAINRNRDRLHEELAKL
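1.25 nM PFK with 0.5 mM F6P and 0.1 mM ATP in 0.1 M TEA pH 8.0, 5 mM MgCl2, incubated 45 min at room temperature; ADP measured by ADP-Glo luminescence; compounds titrated up to 57 uM.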
Tb PFK KinaseGlo: Tb PFK orthogonal confirmatory assay using ATP depletion (Kinase-Glo Plus) as an alternative measure of Tb PFK activity: Hit Validation | Potency, µM (highest dose often 57.5 µM), without a hit: at the top dose inhibition | shares compounds with Tb PFK inh-1 | actives 47% (n = 1,100) | Tb PFK enzyme, ATP depletion, Kinase-Glo Plus luminescence; calls by dose curve; note: nearly all actives have a fitted effect of over 60% in size
Tb PFK inh-2: Inhibitors of T. brucei phosphofructokinase: Hit Validation | shares compounds with Tb PFK inh-1 | purified T. brucei PFK, ADP-Glo luminescence, 45 min | Potency, µM (series often up to 57.5 µM), for the others: at the top dose activity change, negative = inhibition, most hits filed as inhibitors | actives 41% (n = 1,100);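 note: plate controls were full PFK enzyme control for no effect and no enzyme control for full effect; nearly all actives have a fitted effect of over 60% in size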
Numbers without * were called inactive; [ ] = another dose, or the depositor's remark. A selection: hits, their analogues and other compounds. The true share with any hit is near 0.27%. Unless noted, calls come from the whole dose curve; as a rule, active = well fitted curve in the direction sought with a large enough effect; inconclusive = small, poorly fitted or top-dose-only effect, or another doubt; inactive = no such curve, though single readings can be large; an effect the other way counts as inactive or inconclusive. Potency is the fitted concentration of half-maximal effect.

What do the screens show for `O=C(O)CCC(=O)Nc1ccc(F)cc1`?
MBNL1-CUG inh: -7%; BCR signal inh: -20%; B2AR arrestin: 0%; Tb PFK inh-1: -7%

Results for COc1cc2c(cc1OC)-c1c(OC)c(OC)cc3c1C(C2)N(C)CC3 (stereo not given) ?
MBNL1-CUG inh: inconclusive; BCR signal inh: -2%; B2AR arrestin: 0%; Tb PFK inh-1: -3%

Results for CCN1CCN(C(=S)c2ccc(O)cc2)CC1 ?
MBNL1-CUG inh: -7%; BCR signal inh: -1%; B2AR arrestin: -1%; Tb PFK inh-1: 13µM*; Tb PFK KinaseGlo: 6.7µM*; Tb PFK inh-2: 24µM*

How did Cc1ccc(N2CC(NC(=O)CCc3ccccc3)CC2=O)cc1 (stereo not given) do in these assays?
BCR signal inh: 0%

How did Clc1ccc(Cn2ncc3c(N4CCCCC4)ncnc32)cc1 do in these assays?
MBNL1-CUG inh: -5%; BCR signal inh: -4%; B2AR arrestin: 0%; Tb PFK inh-1: -16%

What do the screens show for `CN1CCc2cccc3c2C1Cc1ccc(O)c(O)c1-3` (stereo not given)?
MBNL1-CUG inh: -2%; BCR signal inh: -20%; B2AR arrestin: -1%; Tb PFK inh-1: 4.3µM*; Tb PFK KinaseGlo: 19µM*; Tb PFK inh-2: 17µM*

What do the screens show for `O=S1(=O)CCN(Cc2ccc(Cl)c(C(F)(F)F)c2)CC1`?
MBNL1-CUG inh: -2%; BCR signal inh: -2%; B2AR arrestin: 0%; Tb PFK inh-1: inconclusive; Tb PFK KinaseGlo: 24µM*; Tb PFK inh-2: inconclusive

What do the screens show for `COc1cc2c(cc1OC)C1Cc3ccc(OC)c(OC)c3CN1CC2` (stereo not given)?
MBNL1-CUG inh: inconclusive; BCR signal inh: -3%; B2AR arrestin: -1%; Tb PFK inh-1: -4%

Results for COc1ccc(C(=O)OCC(=O)c2cc(OC)ccc2OC)c(OC)c1 ?
MBNL1-CUG inh: 1%; BCR signal inh: inconclusive; B2AR arrestin: 0%; Tb PFK inh-1: -1%

Results for COC(=O)CSc1nnc(CSc2nc(C)cc(C)n2)n1Cc1ccco1 ?
MBNL1-CUG inh: -1%; BCR signal inh: 1%; B2AR arrestin: 0%; Tb PFK inh-1: -10%

Results for O=C(Cc1ccc(NS(=O)(=O)c2ccc(Cl)c(Cl)c2)cc1)NCCN1CCOCC1 ?
BCR signal inh: 8%; B2AR arrestin: 0%; Tb PFK inh-1: 21%

Results for O=C(COc1ccc(Cl)cc1Cl)N/N=C/c1ccc[nH]1 ?
MBNL1-CUG inh: 8%; BCR signal inh: 0%; B2AR arrestin: 0%; Tb PFK inh-1: inconclusive; Tb PFK KinaseGlo: 6.7µM*; Tb PFK inh-2: 15µM*

Results for Cc1cc(O)c(-c2cc(O)c(C)cc2O)cc1O ?
MBNL1-CUG inh: -4%; BCR signal inh: inconclusive; B2AR arrestin: 0%; Tb PFK inh-1: 12µM*; Tb PFK KinaseGlo: 3µM*; Tb PFK inh-2: 8.5µM*

What do the screens show for `Cc1ccc(C(=O)NC(=S)Nc2ccc(-c3ccc(CO)o3)cc2)cc1`?
MBNL1-CUG inh: 44%; BCR signal inh: inconclusive; B2AR arrestin: 0%; Tb PFK inh-1: inconclusive; Tb PFK KinaseGlo: 5%; Tb PFK inh-2: 0%

How did COc1ccc2c3c(c(=O)oc2c1)C1O[C@](CCCCN2C(=O)c4ccccc4C2=O)(Cc2cc(OC)c(OC)cc21)O3 do in these assays?
MBNL1-CUG inh: -4%[11.5 µM]; BCR signal inh: inconclusive; B2AR arrestin: 0%[9.22 µM]; Tb PFK inh-1: 0%[11.5 µM]

Results for Clc1ccc(Cn2ncc3c(N4CCCC4)ncnc32)cc1 ?
MBNL1-CUG inh: -3%; BCR signal inh: inconclusive; B2AR arrestin: -1%; Tb PFK inh-1: inconclusive; Tb PFK KinaseGlo: inconclusive; Tb PFK inh-2: inconclusive

What do the screens show for `O=C(O)/C=C/c1cccnc1`?
MBNL1-CUG inh: 11%; BCR signal inh: 1%; B2AR arrestin: -1%; Tb PFK inh-1: 1%

Results for CC1Cn2cc(C(=O)Nc3ccccc3C(F)(F)F)c(=O)c3c(Cl)ccc(c32)O1 (stereo not given) ?
BCR signal inh: -1%; B2AR arrestin: 0%; Tb PFK inh-1: 0%

What do the screens show for `Cc1ccc(S(=O)(=O)N2CCN(CC(=O)N/N=C\c3ccc(Cl)c([N+](=O)[O-])c3)CC2)cc1`?
MBNL1-CUG inh: inconclusive; BCR signal inh: 12%; B2AR arrestin: 0%; Tb PFK inh-1: 12%

What do the screens show for `NCCc1ccc(O)c(O)c1`?
MBNL1-CUG inh: -17%; BCR signal inh: -2%; B2AR arrestin: -1%; Tb PFK inh-1: inconclusive; Tb PFK KinaseGlo: inconclusive; Tb PFK inh-2: -20%

What do the screens show for `CCc1ccc(NC(=O)CSc2nc(=O)n(Cc3ccco3)c3c2CCC3)cc1`?
BCR signal inh: 30%

Results for NCCOc1ccccc1Cc1ccccc1 ?
MBNL1-CUG inh: -6%; BCR signal inh: inconclusive; B2AR arrestin: -1%; Tb PFK inh-1: 19µM*; Tb PFK KinaseGlo: inconclusive; Tb PFK inh-2: inconclusive

What do the screens show for `Fc1ccc2[nH]c3c(c2c1)CN(C(=S)NCc1ccccc1)CC3`?
BCR signal inh: inconclusive; B2AR arrestin: -1%; Tb PFK inh-1: 0%

How did COc1cc(/C=C/c2ccc3cccc([N+](=O)[O-])c3n2)ccc1OCC(=O)O do in these assays?
MBNL1-CUG inh: inconclusive; BCR signal inh: -2%; B2AR arrestin: 0%; Tb PFK inh-1: inconclusive; Tb PFK KinaseGlo: -24%; Tb PFK inh-2: 26%

How did COc1cc2c(cc1OC)C1O[C@](CCCCN3C(=O)c4ccccc4C3=O)(C2)Oc2c1c(=O)oc1ccc(F)cc21 do in these assays?
MBNL1-CUG inh: -4%[11.5 µM]; BCR signal inh: 28%[9.22 µM]; B2AR arrestin: 0%[9.22 µM]; Tb PFK inh-1: -9%[11.5 µM]

How did O=C(Nc1cccs1)Nc1ccc(Br)cc1F do in these assays?
BCR signal inh: 12%; B2AR arrestin: 0%; Tb PFK inh-1: inconclusive; Tb PFK KinaseGlo: inconclusive; Tb PFK inh-2: inconclusive

Results for COc1cc2c(cc1OC)CN(C(=O)COc1ccccc1C#N)CC2 ?
MBNL1-CUG inh: 10%; BCR signal inh: -14%; B2AR arrestin: 0%; Tb PFK inh-1: 2%

Assay outcomes: PubChem BioAssay, National Center for Advancing Translational Sciences (NCATS)
